# Measurements reported in PubChem BioAssay AID528 (NMMLSC, 2006).
# Screen size: about 24,000 compounds; fewer than 10 were called active. Not shown: some 9% with an inconclusive outcome.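 The calls were made as follows: active = fluorescent ligand binding to cells raised by more than 40% of the manganese-induced maximum; inconclusive = compound's own fluorescence above 85% of the ligand control signal; inactive = the rest.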 These entries were drawn from the full list.
# Target: Integrin alpha-4 (Homo sapiens) (UniProt P13612)
# Sequence (P13612 whole entry, looked up): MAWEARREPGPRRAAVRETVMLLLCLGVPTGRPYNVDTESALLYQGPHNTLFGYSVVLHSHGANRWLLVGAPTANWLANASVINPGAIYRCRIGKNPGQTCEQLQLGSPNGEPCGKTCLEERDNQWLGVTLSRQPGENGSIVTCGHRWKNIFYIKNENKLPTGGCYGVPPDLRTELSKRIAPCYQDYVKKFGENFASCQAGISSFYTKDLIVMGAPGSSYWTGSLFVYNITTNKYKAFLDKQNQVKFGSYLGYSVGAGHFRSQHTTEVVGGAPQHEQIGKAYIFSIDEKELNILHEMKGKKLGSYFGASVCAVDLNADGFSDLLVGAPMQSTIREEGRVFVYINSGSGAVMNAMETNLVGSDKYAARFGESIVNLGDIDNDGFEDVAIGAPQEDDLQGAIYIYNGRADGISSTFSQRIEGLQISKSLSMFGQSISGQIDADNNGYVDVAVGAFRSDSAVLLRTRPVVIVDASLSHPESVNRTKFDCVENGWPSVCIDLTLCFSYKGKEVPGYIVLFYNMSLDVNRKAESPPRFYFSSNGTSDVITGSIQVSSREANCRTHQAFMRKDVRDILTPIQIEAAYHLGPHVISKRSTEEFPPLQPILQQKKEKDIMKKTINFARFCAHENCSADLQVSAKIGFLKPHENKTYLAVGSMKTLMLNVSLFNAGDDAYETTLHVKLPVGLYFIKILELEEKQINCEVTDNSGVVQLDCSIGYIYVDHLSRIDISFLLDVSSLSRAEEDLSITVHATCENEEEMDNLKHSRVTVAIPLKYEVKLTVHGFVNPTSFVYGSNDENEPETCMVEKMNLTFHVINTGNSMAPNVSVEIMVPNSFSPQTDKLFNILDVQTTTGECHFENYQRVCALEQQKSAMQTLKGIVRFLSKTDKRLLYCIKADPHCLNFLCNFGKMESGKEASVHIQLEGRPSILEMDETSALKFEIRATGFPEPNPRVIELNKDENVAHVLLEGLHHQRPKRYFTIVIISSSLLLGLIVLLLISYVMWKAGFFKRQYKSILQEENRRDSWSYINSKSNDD
# Test: increased LDV-FITC ligand binding on VLA-4 – Jurkat cells, flow cytometry, primary screen (AID 528);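 also: 0% = ligand binding without compound and 100% = manganese-stimulated maximal binding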
# Conditions: active compounds read high, screened at 10 µM (by protocol)
row,SMILES,activation
1,CCOC(=O)CSc1nnc(NC(=O)c2cccc(S(=O)(=O)N3CCCCC3)c2)s1,0.5% (inactive)
2,CCC(=O)c1ccc(OCC(O)CN2C(=O)NC(C)(C)C2=O)cc1 (stereo unspecified),-4% (inactive)
3,Cc1ccc(-c2cc(C(F)(F)F)n3nc(C(=O)N4CCCC4)cc3n2)cc1,-1% (inactive)
4,Cc1ccc(CNC(=O)CN2CCN(Cc3ccc(Cl)cc3)C2=O)cc1,-2% (inactive)
5,CCn1c(SCC(=O)Nc2ccc3c(c2)OCCO3)nc2c(c1=O)SC(C)C2 (stereo unspecified),-4% (inactive)
6,CS(=O)(=O)NCc1ccc(C(=O)NCc2ccccc2)cc1,1% (inactive)
7,CCCC(=O)Nc1nnc(CC(=O)OCC)s1,-0.5% (inactive)
8,O=C(CC1Oc2ccccc2NC1=O)NCCCN1CCN(Cc2ccccc2)CC1 (stereo unspecified),-1% (inactive)
9,CCC1CCCCN1CCNS(=O)(=O)c1ccc2c(c1)CCN2C(C)=O (stereo unspecified),-4% (inactive)
10,Cc1oc(-c2cccc(Cl)c2)[n+]([O-])c1C,8% (inactive)
11,CCOC(=O)CN1C(=O)C(O)(CC(=O)c2ccccn2)c2ccccc21 (stereo unspecified),4% (inactive)
12,CCOc1ccc(S(=O)(=O)n2ccnc2)c2ccccc12,1% (inactive)
13,Cn1c(=O)c2c(nc(N3CCCCCC3)n2CC(=O)c2ccc(Br)cc2)n(C)c1=O,-1% (inactive)
14,CCOc1ccc(OCC)c(NC(=O)C(NS(=O)(=O)c2ccc3c(c2)oc(=O)n3C)C(C)C)c1 (stereo unspecified),-2% (inactive)
15,Cn1cccc1Cc1nnc(SCC(=O)NCc2ccc3c(c2)OCO3)n1CCc1ccccc1,-4% (inactive)
16,Cn1c(=O)[nH]c(=O)c2c1nc(CN(Cc1ccccc1)Cc1ccccc1)n2CCN1CCOCC1,-6% (inactive)
17,C=CCn1c(=N)n(CC(O)COc2ccc(OC)cc2)c2ccccc21 (stereo unspecified),0% (inactive)
18,CCOc1cc(C(=O)Nc2ncccn2)cc(OCC)c1OCC,11.5% (inactive)
19,Cc1nnc(C)n1/N=C/c1ccc(C(C)C)cc1,-4% (inactive)
20,N#CCCN1CCN(S(=O)(=O)c2ccc(S(=O)(=O)NC3CC3)cc2)CC1,1% (inactive)
21,Cc1nnc(NC(=O)CCC(=O)N2CCC(C)CC2)s1,-0.5% (inactive)
22,O=C(CCn1c(=S)[nH]c2ccccc2c1=O)NCCCN1CCCC1=O,5% (inactive)
23,CC(=O)c1c(N)n(C)c(=O)n(C)c1=O,9% (inactive)
24,CCCn1nnc2sc3c(c2c1=O)CCC(C)C3 (stereo unspecified),4% (inactive)
25,CC1CCCN(C(=O)c2ccc3c(c2)C(=O)N(CCC2=CCCCC2)C3=O)C1 (stereo unspecified),0% (inactive)
26,CCCCC(=O)N(c1ccc(OC)cc1)C1C=CS(=O)(=O)C1 (stereo unspecified),-1% (inactive)

row,SMILES,activation
1,CCCCn1c(=S)[nH]c2ncccc2c1=O,1% (inactive)
2,O=S1(=O)CC(NCc2ccccc2)C(Nc2ccc(Cl)cc2)C1 (stereo unspecified),-8% (inactive)
3,CCCCCCn1c(CN2CCCCC2)nc2c1c(=O)n(C)c(=O)n2C,-6% (inactive)
4,COc1ccccc1C(=O)N1CCN=C1SCc1cccnc1,2% (inactive)
5,Cc1ccc(S(=O)(=O)N2C3C=CC(C3)C2C(=O)O)cc1 (stereo unspecified),5% (inactive)
6,COc1cccc(N(C(=O)c2ccn[nH]2)C2(C(=O)Nc3c(C)cccc3C)CCCCC2)c1,3% (inactive)
7,CCOC(=O)C1CCN(C(=O)C2CCN(S(=O)(=O)N3CCCC3)CC2)CC1,6% (inactive)
8,COc1ccc(-c2nc(CS(=O)CC(=O)NCc3cccnc3)c(C)o2)cc1OC (stereo unspecified),3% (inactive)
9,Cc1noc(C)c1S(=O)(=O)N1CCCC(C(=O)Nc2nccs2)C1 (stereo unspecified),0% (inactive)
10,CCN(CC)S(=O)(=O)N1CCC(C(=O)NC(C)CCc2ccccc2)CC1 (stereo unspecified),3% (inactive)
11,COc1cccc(-n2c(Cc3cc(=O)[nH]c(=O)[nH]3)nnc2SCC(=O)Nc2ccccc2)c1,5% (inactive)
12,Cc1cccc(N2C(=O)SC(N(CC(=O)O)c3cccc(C)c3)C2=O)c1 (stereo unspecified),7% (inactive)
13,CCN(Cc1ccccc1)C(=O)CSc1nc(C)cc2c1C(=O)OC2,-9% (inactive)
14,CCOc1ccc(CNC(=O)C2CCC(=O)N2C2CCCC2)cc1OC (stereo unspecified),-7% (inactive)
15,O=C(CN1CCN(S(=O)(=O)c2ccc(F)cc2)CC1)Nc1ccccc1F,-1% (inactive)
16,COc1ccc(OC)c(N=Cc2c(O)[nH]c3ccccc23)c1,8% (inactive)
17,O=C1c2cccnc2C(=O)N1Cc1cccs1,0% (inactive)
18,COc1ccccc1CNC(=O)CCn1c(=O)sc2ccccc21,5% (inactive)
19,CSCCC(NC(=O)C1CCC(C)CC1)C(=O)NCc1ccco1 (stereo unspecified),3% (inactive)
20,CC(=O)c1c(C)c[nH]c1C,3% (inactive)
21,CCOC(=O)c1cnc(-n2nc(C)cc2C)nc1Nc1cccc(C(C)=O)c1,0% (inactive)
22,CCOc1cc(/C=N/n2cnnc2)c(Br)cc1O,9% (inactive)
23,CC1CN(C(=O)c2ccc3c(c2)OCO3)OC(c2ccccc2)O1 (stereo unspecified),4% (inactive)
24,CCOC(=O)N1CCN(C(=O)c2n[nH]c(=O)c3ccccc23)CC1,-9% (inactive)
25,CCOC(=O)N1CCN(S(=O)(=O)c2cc3c(cc2C)NC(=O)CO3)CC1,-8% (inactive)
26,Cc1oc(-c2ccccc2F)nc1CS(=O)(=O)CC(=O)NCCCN(C)C1CCCCC1,-7% (inactive)

row,SMILES,activation
1,O=C(NCc1cccnc1)c1ccc(CS(=O)(=O)c2ccc(Br)cc2)o1,3% (inactive)
2,CCOC(=O)c1ccc(-n2c(C)nc3c(cnn3-c3ccccc3C)c2=O)cc1,-2.3% (inactive)
3,CCOc1cc2[nH]c(=O)n(CCC(=O)NCc3ccc(OC)cc3)c(=O)c2cc1OCC,1% (inactive)
4,COc1ccccc1NC(=O)CN1CCN(S(=O)(=O)c2ccc(Br)cc2)CC1,1% (inactive)
5,O=C(O)CCC(=O)Nc1ccc(N2CCOCC2)cc1,2% (inactive)
6,S=C1SCN(CCN2CCOCC2)CN1Cc1ccccc1,-3% (inactive)
7,Cc1ccc(S(=O)(=O)NCCN2CCOCC2)cc1C,-2% (inactive)
8,CN1CCCc2cc(C#N)c(=O)[nH]c21,-3% (inactive)
9,CCN1CCN(c2ncnc3c2oc2nc(C)c4c(c23)CC(C)(C)OC4)CC1,9% (inactive)
10,CCOc1ccc(NC(=O)CC2NCCNC2=O)cc1 (stereo unspecified),0.7% (inactive)
11,O=C(CN1CCOCC1)N1CCCc2c1c(=O)oc1ccc(OCc3ccccc3)cc21,-5% (inactive)
12,Cc1ccc2nc3n(c(=O)c2c1)CCC3,5% (inactive)
13,CCOC(=O)Cn1c(N)c(C(=O)OC)sc1=S,-9% (inactive)
14,CCOc1ccc(/C(O)=C2/C(=O)C(=O)N(Cc3cccnc3)C2c2ccc(N(C)C)cc2)c(C)c1 (stereo unspecified),-4% (inactive)
15,CCOC(=O)C1CCN(C(=O)C2CCN(S(=O)(=O)CC)CC2)CC1,0% (inactive)
16,Cn1nnnc1SCc1cc(=O)[nH]c2ccccc12,-4% (inactive)
17,O=C(CC(NCCN1CCOCC1)C(=O)O)Nc1cccc(Cl)c1 (stereo unspecified),5% (inactive)
18,CC(=O)Nc1cc(C(=O)O)ccc1S(=O)(=O)c1ccc(Cl)cc1,5% (inactive)
19,O=C(c1ccc(=O)[nH]c1)N(Cc1ccco1)C1(C(=O)NC2CCCCC2)CCCCC1,8% (inactive)
20,COC(=O)c1cc(S(=O)(=O)NC2CCN(Cc3ccccc3)CC2)cn1C,12% (inactive)
21,CC(c1ccco1)N(C(=O)c1ccc(S(=O)(=O)N2CCCCC2)cc1)c1ccccn1 (stereo unspecified),-5% (inactive)
22,O=C1CC(c2cccc(F)c2)C2=C(CCCC2=O)N1 (stereo unspecified),0% (inactive)
23,Cc1nc(NC(=O)C23CCC(C)(C(=O)O2)C3(C)C)sc1C (stereo unspecified),2% (inactive)
24,CC1Cc2nc(SCC(=O)Nc3ccccc3F)n(C)c(=O)c2S1 (stereo unspecified),-5.7% (inactive)
25,Cc1ccc(C)c(NS(=O)(=O)c2cc(Br)cnc2N)c1,-9% (inactive)
26,O=C1CC(c2cccc(Br)c2)C2=C(CCCC2=O)N1 (stereo unspecified),-3% (inactive)

row,SMILES,activation
1,COc1cccc(NC(=O)Cn2cnc3sc(C)c(S(=O)(=O)N4CCN(C)CC4)c3c2=O)c1,1% (inactive)
2,CCOC(=O)CSc1nnc(CNC(=O)c2cccs2)n1-c1ccccc1,-4% (inactive)
3,O=C1N=C(N2CCOCC2)CS1,5% (inactive)
4,C=CCOC(=O)C1=C(C)OC(N)=C(C#N)C1c1ccc(F)cc1 (stereo unspecified),-2.5% (inactive)
5,CCOC(=O)c1ccc(Nc2cc(C)nc3nc(C)nn23)cc1,5% (inactive)
6,COCCCNC(=O)CCc1nc2cccnc2n1Cc1ccc(OC)cc1,4% (inactive)
7,COc1cccc(Oc2ccc(N)cc2)c1,8% (inactive)
8,CCCN1CCN(C(=O)Cn2ncc3ccccc32)CC1,5% (inactive)
9,Cc1cccc(N2CCN(C(=O)C3CCN(S(=O)(=O)c4cnc[nH]4)CC3)CC2)c1C,0% (inactive)
10,COc1cccc(NC(=O)C2CCCN2C(=O)OCc2ccccc2)c1 (stereo unspecified),-5% (inactive)
11,CC(=O)c1c(C)[nH]c(C(=O)NCCCN2CCCC2)c1C,1% (inactive)
12,COc1cc2[nH]c(=S)n(CCN3CCCCC3C)c(=O)c2cc1OC (stereo unspecified),-3% (inactive)
13,Cn1c(=O)cc(OCCCC(=O)N2CCN(c3ccccn3)CC2)c2ccccc21,-10% (inactive)
14,Cc1cccn2c(=O)c3cc(C(=O)NCc4ccccn4)n(C)c3nc12,-2% (inactive)
15,Cc1nc(SCC(=O)Nc2cc(C)on2)c2c3c(sc2n1)CCCC3,-3.5% (inactive)
16,COc1ccc(C(=O)N(CCN2CCOCC2)CC(=O)NC2CCCC2)cc1OC,6.5% (inactive)
17,O=C(CN1CCOc2ccccc21)N1CCC(Cc2ccccc2)CC1,-1% (inactive)
18,CCOC(=O)CSc1nnc(CNC(=O)Cc2ccccc2)n1-c1ccccc1OC,-3% (inactive)
19,CC1CCC(NS(=O)(=O)c2ccc3c(c2)n(C)c(=O)c(=O)n3C)CC1 (stereo unspecified),6% (inactive)
20,COc1cc(OC)cc(-c2nc3nc(C)c(CCC(=O)NCc4ccco4)c(C)n3n2)c1,-2.7% (inactive)
21,Cc1cc(C)nc(-n2nc(C)cc2NC(=O)c2ccc(Br)o2)n1,1.5% (inactive)
22,Cc1nc2ccc(NC(=O)N3CCC(c4ccccc4)C3)cc2nc1C (stereo unspecified),-3% (inactive)
23,O=C(CNS(=O)(=O)c1ccc(Br)s1)NCc1ccc2c(c1)OCO2,-4% (inactive)
